Data reported in the supplement of paper PMC12067926.
Unmarked numbers belong to inactive results.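 How the source made its calls: active = growth AUC significantly below the DMSO wells by Dunnett test; inactive = the rest.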

compound: CN(C)C(=O)Nc1ccc(Cl)c(Cl)c1; assay: relative growth (AUC of 72 h growth curve relative to DMSO control, dAUC) (ratio); higher = more growth (less inhibition), active = hit call of the paper; conditions: 20 µM
Protocol: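 Environmental bacterial isolates (Iceland stream sediment and Silwood Park soil) and whole stream-sediment communities were grown in LB from a 1:100 dilution with each pesticide at 20 µM (1% DMSO). A600 was read hourly for 72 h and the area under a spline-fitted growth curve (AUC) was computed. dAUC is the mean AUC of 3 biological replicates divided by the mean AUC of the DMSO controls. Significance was tested by Dunnett's test against the DMSO control.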

| Target | relative growth |
| --- | --- |
| Arthrobacter 2 (Arthrobacter humicola) | 0.977 |
| Arthrobacter 3 (Arthrobacter sp.) | 0.947 |
| Community 6 | 1.03 |
| Hymenobacter 1 (Hymenobacter glaciei) | 1.02 |
| Pseudomonas 6 (Pseudomonas sp.) | 1.07 |
| Sphingomonas 2 (Sphingomonas sp.) | 1.04 |
| Community 4 | 1.09 |
| Aeromonas 2 (Aeromonas sobria) | 0.943 |
| Community 7 | 1.23 |
| Flavobacterium 2 (Flavobacterium succinicans) | 0.961 |
| Pseudomonas 1 (Pseudomonas baetica) | 1.03 |
| Neobacillus 1 (Neobacillus soli) | 0.899 |
| Arthrobacter 1 (Arthrobacter humicola) | 0.944 |
| Argrobacterium 1 (Agrobacterium sp.) | 0.867 |
| Pseudomonas 5 (Pseudomonas baetica) | 1.02 |
| Aeromonas 1 (Aeromonas sp. AE235) | 0.942 |

| Target | relative growth |
| --- | --- |
| Serratia 1 (Serratia sp. 2015-2462-01) | 0.942 |
| Community 8 | 1.11 |
| Community 10 | 1.05 |
| Carnobacterium 1 (Carnobacterium gallinarum) | 0.949 |
| Bacillus 1 (Bacillus foraminis) | 0.958 |
| Rhizobium 1 (Rhizobium herbae) | 1.19 |
| Pseudomonas 3 (Pseudomonas mandelii) | 1.02 |
| Community 9 | 1.04 |
| Pseudomonas 2 (Pseudomonas vancouverensis) | 0.988 |
| Prolinoborus 1 (Prolinoborus fasciculus) | 0.957 |
| Flavobacterium 1 (Flavobacterium glaciei) | 0.999 |
| Pseudomonas 4 (Pseudomonas peli) | 0.939 |
| Paenibacillus 1 (Paenibacillus castaneae) | 0.883 |
| Oryzobacter 1 (Oryzobacter terrae) | 1.13 |
| Microbacterium 1 (Microbacterium arborescens) | 1.03 |
| Aeromonas 3 (Aeromonas popoffii) | 0.977 |
